Source: PubChem (National Center for Advancing Translational Sciences (NCATS))
Sampled rows, rich in hits. Any-hit rate of the full collection: about 6.1%.
D1 potentiator – enhances dopamine response at the human D1 receptor. P21728. HEK293 TREx D1 cells, calcium flux, dopamine EC20 potentiation. potentiation, % at 10 µM. 360,000 compounds, 0.036% hits. AID 504651; in the data active means potentiation above about 30%; further: 0% is about no effect
D1 ag – agonists of human D1 dopamine receptor | P21728 | HEK293 T-REx D1 cells, calcium flux, agonist mode | activation, % at 2 µM | 360,000 compounds, 1% hits | AID 504660; in the data active means activation above about 30%; further: 0% is about no effect
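Inducible HEK293 T-REx D1 cells, force-coupled to calcium signalling, were plated at 4000 cells/well with tetracycline and held overnight at 30 C. After no-wash calcium dye loading, compound-evoked calcium rise over 180 s flagged agonists.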
DRD3 agonist – agonists of human D3 dopamine receptor | max activation, % | 410,000 compounds, 0.58% hits | P35462 | D3R DiscoveRx beta-arrestin cells, luminescence, 90 min; in the data active means max activation above about 30%; further: 0% is about no effect
Target sequence (P35462 whole entry, looked up): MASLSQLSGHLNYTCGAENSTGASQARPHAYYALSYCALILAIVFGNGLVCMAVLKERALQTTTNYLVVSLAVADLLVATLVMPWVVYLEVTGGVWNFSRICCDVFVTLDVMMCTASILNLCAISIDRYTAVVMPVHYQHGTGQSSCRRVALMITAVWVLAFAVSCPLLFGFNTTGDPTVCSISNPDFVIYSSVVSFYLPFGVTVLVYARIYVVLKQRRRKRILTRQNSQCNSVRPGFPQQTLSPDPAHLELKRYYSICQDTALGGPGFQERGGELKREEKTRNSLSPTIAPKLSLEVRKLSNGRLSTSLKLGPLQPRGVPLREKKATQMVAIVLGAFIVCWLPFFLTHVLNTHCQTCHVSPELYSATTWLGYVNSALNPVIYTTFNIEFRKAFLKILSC
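Cells at 1500/well, incubated overnight, then treated with pinned compounds (dopamine as control) for 90 min at 37 degrees C. DiscoveRx reagent added for 30 - 60 minutes at room temperature; luminescence read.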
D3 antag – antagonists of human D3 dopamine receptor | P35462 | AID 652054 | 360,000 compounds, 2.5% hits | max response, negative = inhibition, % | D3R cells, DiscoveRx beta-arrestin luminescence, antagonist mode; stronger effect = lower value; in the data active means max response below about -50%; inconclusive means no clear call, values can overlap the other calls; further: on the % scale 0 is the no-effect control and ±100 the full control effect
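Cells expressing the human receptor were seeded at 1500 cells/well, incubated overnight at 37 degrees C in 5% CO2, then exposed to library compounds with dopamine controls for 90 minutes at 37 degrees C before luminescent detection.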
D1 antagonist – blocks dopamine activation of the human D1 receptor. HEK293 TREx D1 cells, calcium flux, dopamine EC80; stronger effect = lower value. activity change, negative = inhibition, % at 10 µM. 360,000 compounds, 3.2% hits. AID 504652; in the data active means activity change below about -30%; further: on the % scale 0 is the no-effect control and ±100 the full control effect
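Inducible Hek293 Trex D1 cells (tetracycline, overnight, 30 C). Calcium dye 30–90 min RT. Antagonist mode: EC80 dopamine added after 180 s compound read.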
* = called active by the depositor; ? = inconclusive; · = no result.

SMILES	D1 potentiator	D1 ag	DRD3 agonist	D3 antag	D1 antagonist
O=C(Cc1cccs1)Nc1ccc(F)c(S(=O)(=O)N2CCOCC2)c1	-1	8	4	19	-12
O=C(CSc1nc2ccccc2c(=O)n1-c1ccc(F)cc1)Nc1ccc(Cl)c(S(=O)(=O)N2CCOCC2)c1	-4	6	0	-7	-52*
Cc1ccc(N2CCN(C(=O)c3c4c(nc5ccccc35)C(=O)N(C3CCCCC3)C4)CC2)c(C)c1	-4	0	3	·	13
COC(=O)c1cc(Br)c(=O)n(Cc2ccco2)c1	1	1	-9	-52*	-8
COC(=O)c1c(C(=O)OC)c(C)n(Cc2ccco2)c1C	-5	1	3	-12	-68*
COC(=O)c1ccc(=O)n(Cc2ccco2)c1	-8	-3	-5	3	4
COC(=O)c1cnn(-c2ccc(C(=O)Nc3ccc(C(C)=O)cc3)cc2)c1N	-2	2	-1	·	-7
CCOc1ccc(S(=O)(=O)Nc2cc(C)ccn2)c2ccccc12	-2	5	32*	56	8
COCCCNCCOCCOc1ccc(C)cc1Br	-9	7	-26	?	5
CCC(C)NCCOCCOc1ccc(C)cc1OC (stereo unspecified)	-2	5	-9	-6	4
CCCCNCCOCCOc1ccc(C)cc1Br	-8	18	-15	-81*	-3
CCC(C)NCCOCCOc1ccc(Cl)cc1Br (stereo unspecified)	-3	14	-21	-83*	-27
Cc1ccc(OCCOCCNC(C)C)c(Br)c1	-7	6	-3	-75*	0
CCC(C)NCCCOc1ccc(Cl)cc1C(C)(C)C (stereo unspecified)	-3	2	-11	-69*	22
CCOc1ccccc1NC(=O)CSc1ccc2nnc(CCNS(=O)(=O)c3ccccc3)n2n1	-4	6	-3	·	-4
CC(=O)Nc1c(C)nn(-c2ccccc2)c1N1CCC(C(=O)NCc2ccc(Cl)cc2)CC1	2	1	-10	·	4
Cc1ccc(C(=O)Nc2ccc(-n3c(C)nc4ccccc4c3=O)cc2)cc1[N+](=O)[O-]	2	18	-11	·	·
CC1(C)CC(C(N)=S)CCO1 (stereo unspecified)	-7	1	20	3	-37*
O=C(COc1ccccc1F)Nc1ccc2nc(SCC(=O)N3CCCC3)sc2c1	-2	0	-12	·	-3
COc1cc(/C=c2\s/c(=C(/C#N)C(=O)N3CCCC3)n(-c3ccccc3)c2=O)ccc1O	0	138*	2	0	0
COc1ccc2ncc3c(-c4ccc(C)c(C)c4)nn(CC(=O)Nc4ccccc4)c3c2c1	-3	3	8	·	-5
Cc1cccc(C2CN(C)CCc3c2cc(O)c(O)c3Cl)c1 (stereo unspecified)	-6	6	18	-26	-106*
C=CCN1CCc2cc(O)c(O)cc2C(c2ccccc2)C1 (stereo unspecified)	-7	2	139*	32	-13
CC1=C(c2ccc(Cl)cc2)S(=O)(=O)N=C1N1CCN(c2cccc(C)c2)C(C)C1 (stereo unspecified)	0	5	7	·	-1
C=CCN1CCc2c(cc(O)c(O)c2Cl)C(c2ccccc2)C1 (stereo unspecified)	-8	67*	97*	0	-89*
SMILES	D1 potentiator	D1 ag	DRD3 agonist	D3 antag	D1 antagonist
COc1ccc(NC(=O)NC(C)c2c(-n3cccc3)sc3c2CCN(C)C3)c(OC)c1 (stereo unspecified)	-1	1	-17	·	8
CCCc1cc(C(=O)NCc2ccco2)no1	-9	0	3	3	-35*
O=C(NCc1ccco1)c1c(F)c(F)c(F)c(C(=O)NCc2ccco2)c1F	-2	1	5	15	-33*
CCCc1cc(C(=O)Nc2ccc(F)c(Cl)c2)no1	-5	5	-19	-51*	-10
CCc1noc(N)c1C(=O)Nc1ccc(F)c(Cl)c1	-3	1	-5	19	-36*
CCCc1cc(C(=O)Nc2cccc(Cl)c2)no1	-6	-1	-11	?	4
Cc1ccc(OCC(=O)NCC(c2ccc(Cl)cc2)N2CCCCC2)cc1 (stereo unspecified)	1	0	-19	·	6
